# Hits are enriched below; roughly 2% of the tested compounds scored in any of these assays.
# Granule exo inh – lytic granule exocytosis inhibition; TALL-104 LAMP-1 surface exposure, flow cytometry; cells stimulated with thapsigargin and PMA; inhibition, % at 10 µM; actives 0.66% (n = 360,000); AID 651702;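 active = inhibition above about 55%, limit read from the data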
# B2AR ag – human beta-2 adrenergic receptor agonism by FAP. P07550. Am2.2-beta2AR cells, FAP receptor internalization, flow cytometry. response, % (no concentration beside the values). actives 0.43% (n = 340,000). AID 504454;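 active = response above a set limit, near 3 SD of response in nonfluorescent compounds, cut at about 42% in these data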
# Target sequence (P07550 whole entry, looked up): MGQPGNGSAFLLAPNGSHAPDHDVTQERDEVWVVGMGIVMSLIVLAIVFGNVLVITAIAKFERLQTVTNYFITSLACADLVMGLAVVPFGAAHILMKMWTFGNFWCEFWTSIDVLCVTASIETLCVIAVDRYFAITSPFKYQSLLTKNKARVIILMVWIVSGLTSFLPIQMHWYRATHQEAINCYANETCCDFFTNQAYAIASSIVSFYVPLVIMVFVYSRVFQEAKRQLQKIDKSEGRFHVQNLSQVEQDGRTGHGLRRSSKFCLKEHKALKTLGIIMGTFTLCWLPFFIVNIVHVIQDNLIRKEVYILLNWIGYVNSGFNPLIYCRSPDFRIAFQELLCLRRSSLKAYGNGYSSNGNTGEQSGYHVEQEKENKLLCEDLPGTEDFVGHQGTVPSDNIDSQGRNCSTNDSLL
# ABHD5 PLIN5 PPI – blocks binding of human ABHD5 to perilipin-5. Q00G26+Q8WTS1. Split G. princeps luciferase complementation, luminescence, 4 h. inhibition, % at 4 µM. actives 0.78% (n = 360,000). AID 602281;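 active = inhibition above the mean inhibition across every tested compound plus 3 SD, cut at about 22% in these data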
# TLR9-MyD88 block – inhibitors of human TLR9-MyD88 binding; actives 0.21% (n = 340,000); Q9NR96+Q99836; AID 504734; CHO BLA complementation TLR9-MyD88, CCF4 FRET ratio; inhibition, % at 4.98 µM;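 active = inhibition above the mean over all tested compounds plus 3 SD, cut at about 21% in these data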
# NOD2-RIPK2 inh – NOD2-RIPK2 protein interaction inhibition; O43353; CHO BLA complementation NOD2-RIPK2, CCF4 ratio; inhibition, % at 4.98 µM; actives 0.38% (n = 360,000); in the data active = inhibition above about 21%
# TLR4-MyD88 BLA – inhibitors of human TLR4-MyD88 binding; O00206+Q99836; HeLa CL3-4 TLR4/MyD88 BLA complementation, FRET ratio; inhibition, % at 8.4 µM; actives 0.18% (n = 200,000); in the data active = inhibition above about 25%
# ABHD5-PLIN5 conf – confirmation of human ABHD5-PLIN5 interaction inhibitors | biochemical ABHD5-PLIN5 interaction, luminescence | shares compounds with ABHD5 PLIN5 PPI | actives 67% (n = 2,200) | AID 651612 | inhibition, % at 4 µM; in the data active = inhibition above about 23%
# HNF4 split-luc – active in HNF4 split-luciferase counter-screen for ABHD5-PLIN5 inhibitors. shares compounds with ABHD5 PLIN5 PPI. HNF4 dimerization, luminescence, biochemical. inhibition, % at 4 µM. actives 77% (n = 2,200). AID 651674;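 active = mean inhibition across replicate wells exceeding the computed hit threshold, cut at about 13% in these data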;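 note: light from luciferase halves that rejoin when HNF4 fusion proteins dimerize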
# Hits are given with their value; 0 = inactive; - = no result given; ! = repeats disagree.
SMILES,Granule exo inh,B2AR ag,ABHD5 PLIN5 PPI,TLR9-MyD88 block,NOD2-RIPK2 inh,TLR4-MyD88 BLA,ABHD5-PLIN5 conf,HNF4 split-luc
CCOC(=O)[C@]12Cc3cc(Cl)ccc3[C@H]1N(C)C(=O)c1ccccc12,0,-,0,-,0,-,-,-
O=C1NC(=O)C(C2CCCCCC2)C(=O)N1,0,0,0,0,0,-,-,-
Cc1ccc(C2NC(=S)NC(c3ccc(C)cc3)C23C(=O)NC(=O)NC3=O)cc1 (centres undefined),0,0,0,0,0,0,-,-
CCC(c1nnnn1C1CCCC1)N1CCC2(CC1)C(=O)NCN2c1ccccc1 (centres undefined),0,-,0,-,0,-,-,-
CC1=NN(c2ccccc2)C(=O)/C1=C/c1c(O)[nH]c(=O)[nH]c1=O,0,0,0,0,0,0,-,-
CCOC(=O)[C@]12Cc3cc4ccccc4cc3[C@H]1N(Cc1ccccc1)C(=O)c1cc(OC)ccc12,0,-,23.4,-,0,-,0,15.8
O=C(O)Cn1cc(/C=C2\C(=O)NC(=O)N(c3ccc(Br)cc3)C2=O)c2ccccc21,0,0,0,0,0,-,-,-
COC(=O)Cn1cc(/C=C2\C(=O)NC(=O)N(c3ccccc3)C2=O)c2ccccc21,0,0,24.3,0,0,-,43.6,37.9
O=C1NC(=S)NC(=O)C1c1ccccc1,0,0,0,0,0,-,-,-
CNC(=S)N(C)CCc1cc2c(c(OC)c1/C=C1/C(=O)NC(=O)N(C)C1=O)OCO2,0,0,35.5,0,0,-,0,18.1
C=C1C(=O)OC2CC3(C)OC3CCC(C)=CC(OC(C)=O)C12 (centres undefined),0,0,33.3,0,0,-,44.9,70.5
O=C1NC(=S)NC(=O)C12C(c1ccc(F)cc1)NC(=S)NC2c1ccc(F)cc1 (centres undefined),0,0,24.2,0,0,0,78.9,63.1
O=C1CN(O)C(c2ccccc2Cl)=c2cc(Br)ccc2=N1,0,0,0,0,0,-,-,-
CCNC(=S)N(C)CCc1cc2c(c(OC)c1C=C1C(=O)N(C)C(=O)N(C)C1=O)OCO2,0,0,29.2,-,0,-,0,18.2
CSCCC(c1nnnn1C(C)(C)C)N1CCC2(CC1)C(=O)NCN2c1ccccc1 (centres undefined),0,-,0,-,0,-,-,-
COc1cccc(N2C(=O)CC(=O)NC2=O)c1,0,0,27.3,0,0,0,0,31.8
O=C1NC(=O)C(=Cc2ccc(SC3CCCCC3)o2)C(=O)N1,0,0,0,0,0,0,-,-
CN1CCC(N(C)c2nc(-c3ccc([N+](=O)[O-])cc3)nc3ccccc23)CC1,0,0,29.0,0,0,0,0,0
C=C1C(=O)O[C@@H]2C[C@@H](C)[C@H]3C=CC(=O)[C@]3(O)C[C@@H]12,0,0,32.6,0,0,-,47.4,24.2
O=c1[nH]c(O)c(/C=C2\C=NN=C2c2ccccc2)c(=O)[nH]1,0,0,30.3,0,0,0,61.9,63.4
Cc1ccc(N2C(=O)NC(=O)/C(=C\c3cn(CC(=O)O)c4ccccc34)C2=O)cc1,0,0,26.7,0,0,-,25.0,18.9
COc1c(/C=C2/C(=O)NC(=O)N(C)C2=O)c(CCN(C)C(=O)c2ccccc2)cc2c1OCO2,0,0,0,0,0,-,-,-
O=C(O)Cn1cc(/C=C2\C(=O)NC(=O)N(Cc3ccco3)C2=O)c2ccccc21,0,0,0,0,0,0,-,-
O=c1[nH]c2ccccc2n1C1CCN(Cc2ccc(-c3[nH]c4cc5ncnc5cc4nc3-c3ccccc3)cc2)CC1,0,-,0,-,0,-,-,-
CNS(=O)(=O)c1ccc(-c2ccc(C=C3C(=O)NC(=O)NC3=O)o2)cc1,0,0,24.8,0,0,-,93.7,98.5
SMILES,Granule exo inh,B2AR ag,ABHD5 PLIN5 PPI,TLR9-MyD88 block,NOD2-RIPK2 inh,TLR4-MyD88 BLA,ABHD5-PLIN5 conf,HNF4 split-luc
CCOC(=O)[C@]12Cc3c(cc(OC)c(OC)c3OC)[C@H]1N(CCC(=O)OC)C(=O)c1ccccc12,0,-,0,-,0,-,-,-
O=c1[nH]c2ccccc2n1C1CCN(C(CCc2ccccc2)c2nnnn2C2CCCC2)CC1 (centres undefined),0,-,0,-,0,-,-,-
Nc1ncc([N+](=O)[O-])s1,0,0,0,0,0,-,-,-
O=C1NC(=S)NC(=O)C12C(c1ccccc1)NC(=S)NC2c1ccccc1 (centres undefined),0,0,29.3,0,0,0,61.0,39.0
Cc1ccc(C(=O)N2CC2C)cc1 (centres undefined),0,0,0,0,0,-,-,-
COC(=O)C[C@]1(C(=O)OC)CN(C#N)N(c2ccc(Cl)cc2)C12c1ccccc1-c1ccccc12,0,0,78.3,0,55.0,0,97.6,97.0
C=CCn1c(O)c(C(C)=Nc2cccc(C(F)(F)F)c2)c(=O)[nH]c1=O,0,0,97.9,0,0,-,0,18.0
CCOc1cccc(N2C(=O)CC(=O)NC2=O)c1,0,0,0,0,0,0,-,-
NS(=O)(=O)c1ccc(-c2ccc(C=C3C(=O)NC(=O)NC3=O)o2)cc1,0,0,25.2,0,0,-,91.2,95.2
CCC(C)c1cnc(CC(C)C)c(=O)n1O (centres undefined),0,-,0,-,0,-,-,-
CCC1([N+](=O)[O-])COP(N)(=O)OC1 (centres undefined),0,0,0,0,0,-,-,-
C=CCn1c(O)c(C(C)=Nc2cccc(C(=O)O)c2)c(=O)[nH]c1=O,0,0,0,0,0,-,-,-
C=CCn1cc(C=C2C(=O)N(C)C(=O)N(C)C2=O)c2ccccc21,0,0,23.3,0,0,-,0,0
O=c1[nH]c(=O)n(Cc2ccccc2)c(O)c1/C=C1\C=Nc2ccccc21,0,0,0,0,0,0,-,-
CN1[C@@H]2CC[C@H]1CC(OC1c3ccccc3CCc3ccccc31)C2 (some centres undefined),0,0,32.0,0,0,-,77.2,35.0
CCOC(=O)[C@]12Cc3cc(Cl)ccc3[C@H]1N(CC(=O)OC)C(=O)c1ccccc12,0,-,37.8,-,0,-,31.6,34.5
O=c1[nH]c(=O)n(CC2CCCO2)c(O)c1/C=C1\C=Nc2ccccc21 (centres undefined),0,0,26.6!,0,0,0,0,18.0
COC(=O)C1=C(c2cc3ccccc3o2)C[C@@H]2CC[C@H]1N2C(=O)NCc1ccco1,0,0,23.3,0,0,-,0,0
CCc1ccc(N2C(=O)CC(=O)NC2=O)cc1,0,0,23.8,0,0,-,0,15.5
O=C(C1CCCCC1)N1Cc2ccccc2-n2nncc2C1,0,-,0,0,0,-,-,-
COc1ccccc1N1C(=O)CC(=O)NC1=O,0,0,26.7,0,0,-,0,35.8
